According to the OligoGym collection:

The sequences below were run against SIAE (assay: pooled miR-30 sensor sort-seq; sequence = guide strand). Details: shRNA.
Note: reference of the scale not given here.

| Sequence | sensor-assay potency score (higher = more potent) |
| --- | --- |
| TTGATGTATGAAGCAAAGCGAA | -1.38 |
| TTGAGGTCCAATTTGTCTGTAG | 0.183 |
| TACAGAGCCAGACATCTCCAAA | -1.12 |
| TTTCACACTGGTCACTTTCTTC | -0.603 |
| TTTAACTCGAACAACAGTTTGC | -0.109 |
| TATCTTGTTGTCCTTTTTCTGC | -1.26 |
| TAATCCATCAGTAAACTGCATT | -1.07 |
| TAACACAGTCATCTGCATGTTA | -0.177 |
| TTAAATATCTGTAACACAGTCA | 0.571 |

The sequences below were run against SIK3 in the same assay as above. Details: shRNA.

| Sequence | sensor-assay potency score (higher = more potent) |
| --- | --- |
| TAGCTGAGCAGAATGTCTGTAA | -0.0523 |
| TTAATGACTGCAGTGTCTGTTC | -0.0807 |
| TCTAACACCAACATATGGCGGA | 0.184 |
| TTCATAATTTGAACTTCCCGGA | -0.153 |
| TTGAACTCTTACTGTCTTGGAA | -0.119 |
| TTAGTTGTTGGCATTCAGCTAT | -0.107 |
| TACATAAGCATCGTCGCTGTTC | -0.402 |
| TAAATCACGATGAACAATGTTC | -0.457 |
| TCTGTTTGAACTTCCGACGTGC | 0.851 |
| TACTTGAACTCTTACTGTCTTG | -0.689 |
| TTATCTATGATCTTGATAGCAA | -0.377 |
| TATGATCTTGATAGCAACCTTG | -0.675 |

What follows are sequences tested against SIPA1L2 in the same assay as above. Details: shRNA.

| Sequence | sensor-assay potency score (higher = more potent) |
| --- | --- |
| TACAACATTCTTGGAATCCTTT | -0.254 |
| TTGTCTTGTTTTTCCTTCCGAA | -0.306 |
| TACTTTTTGAACAGTGAGCTGA | 0.29 |
| TTATACATCTCTTCCTCTGTGC | 0.628 |
| TAATCTAATCCTGAGATGCGGA | -0.642 |
| TTGTCGAAGAATTAATTCCAGC | -1.01 |
| TTGTTCATCAAGCTTGAGCAGC | -0.923 |
| TTCAGCACAGTTGTCTACCGAG | -0.567 |
| TAACAGTTCGAAGCTTTCGGAA | -0.928 |
| TAGCTTGTGCTTCTCTTCTTGT | -0.716 |
| TAGCGCTTCACTTTCTCCCTGT | 0.691 |
| TTGAACTTTGAAGAGGCTCTGC | 0.37 |

Each sequence was assayed against SIRPD in the same assay as above. Details: shRNA.

| Sequence | sensor-assay potency score (higher = more potent) |
| --- | --- |
| TTTGTTATTTACTTGTACGTTC | 0.326 |
| TTGCACATGGAACACATGTGTG | -0.922 |
| AAATTGTAGATTAATTTCCGGT | -0.422 |
| TACTCCTTGATAGCTCTTCCTT | -0.857 |
| TTGGATTCTGCTCAGTAACAAA | -1.61 |
| TTAATTTCCGGTTTGGCCCTGT | 0.897 |
| TACAGTCTGTGACATCTCCGTT | -0.562 |
